Rows were chosen to be rich in hits. Some 19% of all compounds tested hit in one or more screens of this group.
DT40 TDP1 no CPT: qHTS for Inhibitors of human tyrosyl-DNA phosphodiesterase 1 (TDP1): qHTS in cells in absence of CPT; 420,000 compounds, 15% hits; Potency, µM (titrated, usually from 46.2 µM), for the others: at the highest dose activity change, negative = growth inhibition, most hits filed as inhibitors; DT40 Tdp1-/- hTDP1 cells, no CPT, ATP luminescence, 48 h; AID 686978, 2013; also: potency is read from the fitted curve at half-maximal effect; nearly all actives have a fitted effect of over 55% in size
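Seeded 400 DT40-hTDP1 cells/well (vehicle DMSO, no 20 nM CPT); pinned compounds; ≥48 hr at 37 °C; CellTiter-Glo luminescence as viability measure.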
IL-1B inflam inh: blocks inflammasome-driven IL-1 beta release. THP-1 LPS/ATP IL-1B secretion, AlphaLISA, 16 h; hits give low values. activity change, % at 57.5 µM. 360,000 compounds, 4.7% hits. AID 743279; in the data active = activity change below about -50%; inconclusive = mostly about -30% to -49%
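THP-1 cells pretreated 1 hr with compounds (up to 57.5 uM final), then stimulated with LPS (250 ng/mL final) plus ATP (1.25 mM final); secreted IL-1B measured by AlphaLISA after 16 hr, decreased signal indicating inhibition.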
HT1080 IDH1KD tx: kills HT-1080 cells with IDH1 knockdown. HT-1080 IDH1 knockdown viability, ATP luminescence, 48 h. Potency, µM (top dose mostly 46.1 µM), for inactives: top-dose activity, negative = toxicity, actives largely listed as cytotoxic. 360,000 compounds, 2% hits;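 also: potency is read from the fitted curve at half-maximal effect; 0% = DMSO wells and -100% = cell-free medium wells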
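After a 2 h attachment period, IDH1KD HT-1080 cells took pin-transferred compound for 48 h at 37 °C; ATP-based luminescence after 10 min room-temperature reagent incubation reported viability.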
TDP1 cell CPT: DT40-hTDP1 cell growth loss with CPT; chicken DT40 Tdp1-/-;hTDP1 cells + 20 nM CPT, ATP luminescence, 48 h; AID 686979; Potency, µM (top dose mostly 46.2 µM), for the others: top-dose activity change, negative = growth inhibition, usual class: inhibitors; 420,000 compounds, 12% hits; also: potency is read from the fitted curve at half-maximal effect; nearly all actives have a fitted effect of over 55% in size
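Cell growth measured by CellTiter-Glo luminescence after a minimum 48 h, 37 C compound exposure with 20 nM CPT in Tdp1-knockout DT40 cells stably expressing hTDP1, seeded 400/well; qHTS titration format.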
HT1080-NT tox: kills 2HG-producing HT-1080-NT fibrosarcoma cells | HT-1080-NT fibrosarcoma viability, CellTiter-Glo ATP luminescence, 48 h | Potency, µM (series often up to 46.1 µM), without a hit: at the top dose activity, negative = less viability, most hits filed as cytotoxic | 360,000 compounds, 1.6% hits;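 also: NT is the 2HG producing partner of a matched IDH1 knockdown line; potency is read from the fitted curve at half-maximal effect; 0% = DMSO-treated cells and -100% = media-only wells without cells; nearly all actives have a fitted effect of over 55% in size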
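HT-1080-NT fibrosarcoma cells (2HG-overproducing), 750 cells/well in RPMI with 5% FBS, dosed after 2 h and incubated 48 h at 37C. CellTiter-Glo luminescence normalized to DMSO and no-cell wells; concentration-response curves fitted and classed.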
Numbers without * were called inactive; i = inactive; ? = inconclusive; . = not tested or not shown; [ ] = dose if it differs, or a comment. Unless noted, calls follow the shape of the dose curve; as a rule, active = well fitted curve in the direction sought with a large enough effect; inconclusive = small, poorly fitted or top-dose-only effect, or another doubt; inactive = no such curve, though single readings can be large; an effect the other way counts as inactive or inconclusive. Unless noted, % is scaled to controls: 0 for no effect and ±100 for the full control effect.

SMILES	DT40 TDP1 no CPT	IL-1B inflam inh	HT1080 IDH1KD tx	TDP1 cell CPT	HT1080-NT tox
COc1ccc(-c2cc3nc(C)c(CCC(=O)N4CCN(c5cccc(Cl)c5)CC4)c(C)n3n2)c(OC)c1	5.8µM*	.	.	2.6µM*	.
CC1(C)NC(=O)N(CC(=O)OCC(=O)c2ccc(Cl)s2)C1=O	-5%	10	15%	-3%	7%
CCOc1ccccc1NC(=O)N1CCCC1C(=O)NCc1cccs1 (centres undefined)	-3%	6	4%	?	12%
O=C(NCCCCc1ccccc1)c1cccc(NC(=O)C2CCC2)c1	-30%	-5	1%	-6%	-3%
CSc1ccc(CNC(=O)c2cc3c(=O)n(Cc4ccco4)ccc3nc2C)cc1	23µM*	.	.	29µM*	.
CCOc1ccc(CCNC(=O)c2cc3c(=O)[nH]c4ccc(C)cc4c3s2)cc1OCC	18µM*	.	.	4.1µM*	.
Cc1ccc(S(=O)(=O)N2CCC(=O)N(C(COCc3ccc(Cl)c(Cl)c3)Cc3ccccc3)CC2)cc1 (centres undefined)	23µM*	48	1%	?	-3%
CN(Cc1ccccc1)c1ccc(-c2nc(-c3ccncc3)no2)cc1[N+](=O)[O-]	18µM*	.	.	21µM*	.
Cc1ccc(O)c(Nc2c3ccccc3nc3ccccc23)c1	?	-95*	16µM*	16µM*	23µM*
Cc1cc(C)c2c(c1)/C(=C/C(=O)c1ccc(Br)s1)C(=O)N2	3.7µM*	-106*	?	4.6µM*	?
CCOc1ccccc1-c1cc(C(=O)N/N=C/c2cccnc2)c2ccccc2n1	1.5µM*	-6	-18%	?	-26%
COc1cccc2cc(-c3nc4sc(C(=O)Nc5ccc(F)cc5F)c(C)c4c(=O)[nH]3)c(=O)oc12	-7%	.	.	-13%	.
COc1ccc(Cl)cc1NC(=O)c1cc2ccc3ccc(C)[nH]c3c2n1	23µM*	.	.	?	.
CCCC(C)C(=O)Nc1nnc(CCc2ccccc2)s1 (centres undefined)	?	-2	0%	?	-4%
O=c1[nH]cc(C#Cc2ccccc2)c2ncncc12	-23%	.	8%	-3%	14%
Cc1cccc(OCC(=O)Nc2ccc(N3CCN(C(=O)c4ccccc4)CC3)cc2)c1C	?	i	-12%	?	-5%
Cc1ccc(OCCC(=O)N(Cc2ccccc2)c2c(N)n(Cc3ccccc3)c(=O)[nH]c2=O)cc1	21µM*	-8	-11%	?	-13%
Cn1c(NC(=O)C[n+]2cc(-c3ccc(F)cc3)n3c2CCC3)cc(=O)n(C)c1=O	?	-1	18%	0%	9%
CCn1c(/C=C/c2ccccc2F)nc2ccccc2c1=O	?	-14	-18%	?	-14%
Cc1c(/C=N\NC(=O)c2c[nH]c3ccccc23)cnn1C	-12%	7	-5%	-2%	8%
CCc1c(C)sc2c1CCN(C(=O)Nc1cc(C)cc(C)c1)C2c1ccccc1 (centres undefined)	8.2µM*	.	.	3.7µM*	.
COc1ccc(-c2c(-c3ccc(OC)c(C)c3O)n[nH]c2C)cc1	?	?	18µM*	?	?
CC(=O)NC(Cc1ccccc1)C(=O)Oc1ccc2ccccc2c1 (centres undefined)	-1%	-13	-8%	-4%	-5%
CCOc1ccc(NC(=O)CC2C(=O)N(c3ccc(F)cc3)C(=O)N2CCc2sccc2C)cc1 (centres undefined)	23µM*	.	.	-111%	.
CCN1CCCc2cc(CN(CCN3CCOCC3)C(=S)Nc3cccc(Cl)c3)ccc21	13µM*	?	-21%	16µM*	-7%
SMILES	DT40 TDP1 no CPT	IL-1B inflam inh	HT1080 IDH1KD tx	TDP1 cell CPT	HT1080-NT tox
CCN(CC)CC1CCCCN1CC(=O)N1c2ccccc2C(=O)Nc2cccnc21 (centres undefined)	-15%	.	.	-5%	.
CCC(c1nc2ccccc2[nH]1)N(Cc1cccnc1)C(=O)c1cc(-c2ccccc2)on1 (centres undefined)	18µM*	-12	-1%	?	0%
O=C(c1ccccc1Br)N(Cc1ccco1)C1CCS(=O)(=O)C1 (centres undefined)	-11%	.	.	-20%	.
Cc1nnc(SCC(=O)NCC2CCCO2)n1Cc1ccccc1 (centres undefined)	2%	-18	15%	-4%	1%
Cc1cc(C(=O)COc2ccccc2C(N)=O)c(C)n1C1CC1	?	-6	3%	?	5%
Cc1cccc(CC(=O)Nc2ccc3nc(N4CCC(C)CC4)cc(C)c3c2)c1	15µM*	.	.	21µM*	.
CC(C)CCNC(=O)C(=O)Nc1c2c(nn1-c1ccc(Cl)cc1)CSC2	12µM*	.	.	26µM*	.
Cc1cc(C)nc(SCc2ccc(C(=O)N/N=C/c3ccncc3)cc2)n1	-23%	-9	-10%	-20%	-5%
O=C(NCc1ccccn1)[C@@H]1CCCN1C(=O)[C@@H]1CCCN1C(=O)c1cccs1	-21%	45	-1%	-2%	-6%
O=C(CC(C(=O)c1ccccc1)c1ccccc1)c1ccccc1 (centres undefined)	21µM*	?	-26%	?	-9%
CCn1c(C)nc2cc(C(=O)NNC(=S)Nc3ccccc3)ccc21	2%	-2	17%	-6%	20%
COc1ccc(CNC(=O)CC2N=C3c4ccccc4N=C(SCC(=O)Nc4ccc(C(C)C)cc4)N3C2=O)cc1 (centres undefined)	-22%	.	.	-10%	.
Cc1nc(SCC(=O)N2CCCCCC2)c2c(=O)n(C)c(=O)n(CC(C)C)c2n1	13µM*	-29	-10%	?	?
Cc1ccc(OCC(=O)Nc2ccc(N3CCN(C(=O)c4ccco4)CC3)cc2)cc1C	?	-82*	-17%	?	?
COc1ccc([C@H]2CC(=O)C=C(c3cc(Br)ccc3OC)C2)cc1	16µM*	5	?	18µM*	-18%

Source: PubChem
